Data on 10 compounds can be found in PubChem BioAssay (EPA / NIEHS).

Molecules are shown by their SMILES. Results filed as inconclusive are left out. Activity calls are given as the source filed them. The calls were made as follows: active = hit-call score of the fitted dose curve at least 0.9, where 1 is the maximum; inconclusive = response in the unintended direction; inactive = score below 0.9.

For one assay, the target named is Small conductance calcium-activated potassium channel protein 1 (Rattus norvegicus) (UniProt P70606). Nature of the assay: NVS_IC_rKCaCh: NovaScreen (NVS) Ion Channel Assay for rat Potassium Channel, Ca2+ Act., VI (KCaCh) (AID 2283336). The protocol: NVS_IC_rKCaCh is a biochemical, single-readout assay that uses extracted gene-proteins from Rat forebrain membranes in a tissue-based cell-free assay. Measurements were taken 1 hour after chemical dosing in a 96-well plate.NVS_IC_rKCaCh is one of one assay component(s) measured or calculated from the NVS_IC_rKCaCh assay. It is designed to make measurements of radioligand binding, a form of binding reporter, as detected with scintillation counting signals by Filter-based radiodetection technology.Data from the assay component NVS_IC_rKCaCh was analyzed into 1 assay endpoint. This assay endpoint, NVS_IC_rKCaCh, was analyzed in the positive analysis fitting direction relative to DMSO as the negative control and baseline of activity. Using a type of binding reporter, loss-of-signal activity can be used to understand changes in the binding as they relate to the gene Kcnn1. Furthermore, this assay endpoint can be referred to as a primary readout, because the performed assay has only produced 1 assay endpoint. To generalize the intended target to other relatable targets, this assay endpoint is annotated to the ion channel intended target family, where the subfamily is potassium channel.
Chain of Small conductance calcium-activated potassium channel protein 1 (Rattus norvegicus) (P70606 whole entry, looked up): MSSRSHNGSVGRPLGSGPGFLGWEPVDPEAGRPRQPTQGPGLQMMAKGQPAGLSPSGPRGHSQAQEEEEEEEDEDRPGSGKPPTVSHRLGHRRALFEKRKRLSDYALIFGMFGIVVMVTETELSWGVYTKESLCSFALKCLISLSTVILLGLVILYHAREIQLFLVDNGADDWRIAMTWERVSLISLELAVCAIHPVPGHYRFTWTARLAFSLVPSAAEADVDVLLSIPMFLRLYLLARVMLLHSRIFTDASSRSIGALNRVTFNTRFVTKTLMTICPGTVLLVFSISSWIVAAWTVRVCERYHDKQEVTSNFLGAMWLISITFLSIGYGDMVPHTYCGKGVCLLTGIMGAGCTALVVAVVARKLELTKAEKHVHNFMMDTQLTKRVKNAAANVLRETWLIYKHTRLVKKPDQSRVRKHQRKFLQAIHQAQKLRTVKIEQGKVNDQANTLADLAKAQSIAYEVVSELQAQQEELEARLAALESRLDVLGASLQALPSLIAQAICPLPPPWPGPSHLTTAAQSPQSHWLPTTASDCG
Binding assays used specific radioligands (tritiated, iodinated) with non-radioactive competitive displacement ligands in agonist or antagonist protocols (as indicated) and various reference compounds and inhibitors to titrate specific binding to receptors and transporters. Most enzyme assays (CYPs, kinases, phosphatases, proteases, HDACs) used recombinant protein and specific substrates (fluorescence mostly, some colorimetric and radioactive) and inhibitors, followed by a biochemical separation of substrate and product. All assays for the biochemical HTS were initially run in duplicate at a single concentration (10 uM for CYP450 assays and 25 uM for all others). […] Each assay was run with positive and negative controls, and concurrent controls on every plate. The follow-up (secondary) screen tested active chemical-pairs in concentration series, as well as a few additional assays not tested in the primary screen, some selected negative inactives, and several cases re-run in the concentration series for confirmatory purposes.
Turning to `COc1ccc2cc(S(=O)(=O)N[C@H](CC(=O)N[C@H](Cc3ccc(CN4[C@H](C)CCC[C@@H]4C)cc3)C(=O)N(C)C(C)C)c3ccc4c(c3)OCO4)ccc2c1`, the result was inactive.

With `CN(C)C(=O)C1(N2CCCCC2)CCN(CC[C@@]2(c3ccc(Cl)c(Cl)c3)CN(C(=O)c3ccccc3)CCO2)CC1`, the result was inactive.

Turning to `OC12N=C(c3ccccc3)SC1Cc1cc(Cl)ccc12` (configuration not stated), the result was inactive.

`CCN(Cc1cccnc1)C(=O)c1cccc(Cl)c1[C@]1(C)C(=O)N(Cc2ccc(OC)cc2OC)c2ccc(Cl)cc21`: the result was inactive.

Test system in the next assay: not listed separately
Nature of the assay: NVS_IC_rCaBTZCHL: NovaScreen (NVS) Ion Channel Assay for Calcium Channel, Type L, Benzothiazepine Site (CaBTZCHL) (AID 2283337). Summed up: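 Test chemicals were added to rat cortical membranes and incubated 1.5 h with a tritiated or iodinated radioligand for the benzothiazepine site. Bound ligand was separated by filtration and counted. Actives from the 25 uM duplicate screen were retested in concentration series.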
Turning to `CCCCCCCCCCCC[N+](C)(C)C`, the AC50 is 12.2 µM (active).

Take `COc1ccc2cc(S(=O)(=O)N[C@H](CC(=O)N[C@H](Cc3ccc(CN4[C@H](C)CCC[C@@H]4C)cc3)C(=O)N(C)C(C)C)c3ccc4c(c3)OCO4)ccc2c1`: the AC50 was 3.52 µM (active).

`Cc1cc(F)ccc1-c1cc(N2CC[C@@H](O)[C@H]2CO)ncc1N(C)C(=O)C(C)(C)c1cc(C(F)(F)F)cc(C(F)(F)F)c1`: the result was inactive.

With `CN(C)C(=O)C1(N2CCCCC2)CCN(CC[C@@]2(c3ccc(Cl)c(Cl)c3)CN(C(=O)c3ccccc3)CCO2)CC1`, the AC50 was 0.27 µM (active).

With `COc1cc(C(=O)NC2CCN(C)CC2)ccc1Nc1ncc2c(n1)N(C1CCCC1)CC(F)(F)C(=O)N2C`, the AC50 is 10.8 µM (active).

Turning to `CCN(CC)C(=O)c1cc(S(=O)(=O)Cc2ccccc2)c(N2CCC(c3ccccc3)CC2)cc1N(CC)CCN(C)C`, the AC50 is 0.214 µM (active).

`Clc1cc(Cl)c2c(c1)N=C1CCCCCN1C2`: the outcome was inactive.

`CN(C[C@@H](CC[N+]12CCC(C3CCCCC3)(CC1)CC2)c1ccc(Cl)c(Cl)c1)C(=O)c1cc(C(F)(F)F)cc(C(F)(F)F)c1`: the concentration at half-maximal activity (AC50) was 1.48 µM (active).
